# Laboratory results as given in PubChem BioAssay (NCI).
# Compounds without any hit were thinned out: in the full panel of roughly 83,000, 20% have a hit.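 Negative percent growth values reflect cell death: -40 means 40% of the cells present at the start died, and -100 means all died.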 The source made the active and inactive calls. Rule for the calls: active = growth percent below 10; inactive = the rest.
# Tested on: HS 578T breast
# Assay: NCI-60 one-dose screen, 48 h (100 = growth as untreated, 0 = no growth, -100 = all killed)
# Conditions: 10 µM unless noted
row,Compound,growth
1,CC(C)(C)C(=O)OCOP(=O)(NCc1ccccc1)C1CCCN(O)C1=O (stereo unspecified),14.7% (inactive)
2,CCCc1cc(O)c2c3c(c(=O)oc2c1)CN(C)CC3,45.7% (inactive)
3,Nc1c(F)cc(-c2nc3cc(F)ccc3[se]2)cc1F,94.7% (inactive)
4,Clc1ccc(COC(Cn2ccnc2)c2ccc(Cl)cc2Cl)cc1 (stereo unspecified),69.2% (inactive)
5,Fc1ccc2c(c1)c(-c1nc(-c3c[nH]c4ncccc34)cs1)cn2CCCCN1CCCCC1,-28.6% (active)
6,COc1ccc2nc(NC(=O)COc3cc(/C=C\c4cc(OC)c(OC)c(OC)c4)ccc3OC)sc2c1,-5.92% (active)
7,Oc1c(CCl)cc(Cl)cc1CCl,104% (inactive)
8,COc1cc([C@@H]2c3cc4c(cc3[C@H](OC(C)=O)[C@H]3COC(=O)[C@H]23)OCO4)cc(OC)c1OC,46.6% (inactive)
9,CCOC(=S)S[C@H]1C[C@@H]2[C@H](CC[C@]3(C)C(=O)CC[C@@H]23)[C@@]2(C)CCC(=O)C=C12,108% (inactive)
10,CC1(C)N=C(N)N=C(N)N1c1ccc(CCC(=O)Nc2ccc(S(=O)(=O)F)cc2)c(Cl)c1,59.9% (inactive)
11,Cc1c2cc(Cl)c3ccccc3c2c[n+]2ccccc12,-33.2% (active)
12,COc1cc(NC(C)CCCNC2CN3CCC2CC3)c2ncccc2c1 (stereo unspecified),65.2% (inactive)
13,COC(=O)[C@@H](C)C[C@H](Cc1ccccc1)NC(=O)c1csc([C@@H](C[C@H](C(C)C)N(C)C(=O)[C@@H](NC(=O)C23CC(NC(C)=O)(C2)C3)C2CC2)OC(C)=O)n1,7.48% (active)
14,CC12CCC3C(CCC4=CC(=O)CCC43CF)C1CCC2=O (stereo unspecified),128% (inactive)
15,O=C1OCC2=C1C(c1ccccc1)c1cc3c(cc1N2)OCO3 (stereo unspecified),43.2% (inactive)
16,COc1cc(/C=C\c2cc(OC)c(OC)c(OC)c2)cc(N/C=C\C(=O)c2cc(OC)c(OC)c(OC)c2)c1OC,1.26% (active)
17,Cc1ccc(S(=O)(=O)C(Cl)(Cl)Cl)cc1,96.1% (inactive)
18,c1ccc(COc2ccc3[nH]cc(CCN(Cc4ccccc4)Cc4ccccc4)c3c2)cc1,99.5% (inactive)

row,Compound,growth
1,CCOC(=O)c1c(C)n(Cc2ccccc2)c2cc(CN(C)C)c(O)cc12,61.1% (inactive)
2,Clc1ccc(CSC(Cn2ccnc2)c2ccc(Cl)cc2Cl)cc1 (stereo unspecified),63.5% (inactive)
3,CCCCCCCCCCCCCCCCCCOc1ccccc1COP(=O)(O)OOCC[N+](C)(C)C,15.6% (inactive)
4,CC12CCC3C(C=CC4=C(N)C(=O)CCC43C)C1CCC2=O (stereo unspecified),113% (inactive)
5,CNC(=O)Oc1ccc(N(C)C)cc1C(C)C,94.8% (inactive)
6,C=CC[n+]1ccc(-c2cc[n+](CC=C)cc2)cc1,116% (inactive)
7,ClC1=C(Cl)C(Cl)(C2(Cl)C(Cl)=C(Cl)C(Cl)=C2Cl)C(Cl)=C1Cl,53.3% (inactive)
8,O=c1[nH]cc(N(CCCl)CCCl)c(=O)[nH]1,87.8% (inactive)
9,Cn1cc(C=O)c2nccnc21,100% (inactive)
10,CN1CC(=O)N(O)C1(C)c1cccnc1 (stereo unspecified),108% (inactive)
11,CC1=C([Te]c2ccc(O)cc2)C(=O)c2ccccc2C1=O,8.43% (active)
12,COC(=O)[C@@H](C)C[C@H](Cc1ccccc1)NC(=O)c1csc([C@@H](C[C@H](C(C)C)N(C)C(=O)[C@@H](NC(=O)[C@H]2CCCCN2C)c2ccc(F)cc2)OC(C)=O)n1,1.1% (active)
13,C[C@@H]1O[C@@H](O[C@H]2C[C@@H](O)[C@]3(CO)C4C(CC[C@]3(O)C2)[C@@]2(O)CC[C@H](C3=CC(=O)OC3)[C@@]2(C)C[C@H]4O)[C@H](O)[C@H](O)[C@H]1O (stereo partly specified),22.3% (inactive)
14,CC[C@H](C)[C@H](NC(=O)C12CC(NC(C)=O)(C1)C2)C(=O)N(C)[C@H](C[C@@H](OC(C)=O)c1nc(C(=O)N[C@@H](Cc2ccccc2)C[C@H](C)C(=O)OC)cs1)C(C)C,15.8% (inactive)
15,CC(=O)/C=C/c1ccc2c(c1)OCO2,106% (inactive)
16,C[CH2][Sn]([Cl])([Cl])[CH2]C.Oc1ccccc1C=NCCN=Cc1ccccc1O,100% (inactive)
17,CN1CCCCC1C(C)(O)c1ccccc1 (stereo unspecified),108% (inactive)
18,COc1ccc2c(c1)c(C1(O)CC(CSC#N)OC1=O)cn2C(=O)c1ccc(Cl)cc1 (stereo unspecified),101% (inactive)
